Screening results (PubChem)
mIDH1 inhibitor – inhibitors of human mutant IDH1 R132H; IDH1-R132H enzyme, NADPH consumption, diaphorase/resazurin fluorescence; Potency, µM (doses to about 76.6 µM), inactives show top-dose activity change, negative = inhibition, usual class: inhibitors; 390,000 compounds, 0.093% hits; AID 602179; further: potency means the concentration at half of the fitted maximal effect; on the % scale 0 is the no-effect control and ±100 the full control effect; nearly all actives have a fitted effect of over 65% in size
Target sequence (O75874 whole entry R132H, stated change not applied): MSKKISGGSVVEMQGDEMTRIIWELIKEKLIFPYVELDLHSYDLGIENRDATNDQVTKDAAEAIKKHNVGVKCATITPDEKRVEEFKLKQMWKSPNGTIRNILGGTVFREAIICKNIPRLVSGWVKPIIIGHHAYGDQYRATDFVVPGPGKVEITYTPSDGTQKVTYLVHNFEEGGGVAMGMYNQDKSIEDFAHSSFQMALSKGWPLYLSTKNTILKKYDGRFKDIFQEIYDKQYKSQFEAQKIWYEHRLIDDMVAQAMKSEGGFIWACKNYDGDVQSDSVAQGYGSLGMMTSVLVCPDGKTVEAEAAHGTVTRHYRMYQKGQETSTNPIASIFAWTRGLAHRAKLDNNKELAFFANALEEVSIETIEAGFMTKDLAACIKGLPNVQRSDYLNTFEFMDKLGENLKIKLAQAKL
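IDH1-R132H (0.5 ug/mL) preincubated 30 min with compound, then NADPH (0.016 mM) and alpha-KG (2 mM) added; 80 min at RT, pH 7.5. Remaining NADPH coupled via diaphorase/resazurin to fluorescence (540/590 nm); concentration-response curves normalized to no-enzyme control.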
LDHA inh – LDHA (human) enzyme inhibition | purified LDHA, NADH/diaphorase-resazurin fluorescence; stronger effect = lower value | 480,000 compounds, 0.15% hits | AID 1347041 | activity change, % (values are at about 110 or 230 µM); in the data active means activity change below about -30%; inconclusive means mostly about -25% to -30%;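 further: plate controls were DMSO wells for no effect and wells without enzyme for full effect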
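Human LDH5 at 2 nM final in Tris HCl pH 7.4 with 0.06 mM NADH and 0.2 mM pyruvate, reacted 5 minutes at room temperature. Remaining NADH coupled via diaphorase/resazurin; resorufin fluorescence read at 0 and 20 minutes, normalized to enzyme-free and DMSO wells.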
S-ASM inh – human S-ASM enzyme inhibition. P17405. AID 504937. Potency, µM (series often up to 57.5 µM), for the others: at the highest dose activity change, negative = inhibition, hits mostly inhibitors. 340,000 compounds, 0.006% hits. placental ASM, HMU-PC fluorogenic substrate, 60 min; further: potency means the concentration at half of the fitted maximal effect
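qHTS format. ASM enzyme prepared from human placenta hydrolyses the fluorogenic substrate HMU-PC0 (9 uM final) over 60 min at 37 °C after a 10 min compound preincubation.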
RGS4 inhibitor – inhibitors of human regulator of G protein signaling 4. P49798. Potency, µM (titrated, usually from 114 µM), inactives show top-dose activity change, negative = inhibition, usual class: inhibitors. Transcreener GDP fluorescence polarization, RGS4-accelerated GTP hydrolysis. AID 504845. 390,000 compounds, 0.039% hits; further: potency means the concentration at half of the fitted maximal effect; on the % scale 0 is the no-effect control and ±100 the full control effect; nearly all actives have a fitted effect of over 75% in size
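MLSMR compounds (23 nl, pin-transferred) preincubated 10 min at room temperature with a 500nM (2x) first reagent, then RGS4 at 900nM (2x) plus Transcreener GDP mix added; fluorescence polarization (620/688 nm) read before and after 90 min at 30 °C.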
ClpP mod – qHTS Assay for Activators of ClpP; ATP-dependent Clp protease proteolytic subunit (Bacillus subtilis (strain 168)), P80244; purified B. subtilis ClpP, FRET peptide cleavage, 20 min; 340,000 compounds, 1.9% hits; Potency, µM (top dose mostly 57.5 µM), for inactives: top-dose activity change, negative = active; active means well fitted falling curve with a large enough effect; inconclusive means small, poorly fitted or top-dose-only effect; inactive means no such curve, though single readings can be large or run the other way; further: potency means the concentration at half of the fitted maximal effect; the source files actives as falling curves though it sought activators and does not explain the sign; nearly all actives have a fitted effect of over 65% in size
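FRET quenching reversal measured ClpP activation: 10 microg/mL B. subtilis ClpP at pH 8 with the FRET-FV decapeptide, read at 430 nm after 320 nm excitation. The 20-min minus 0-min signal was scaled between DMSO/no-enzyme wells and ADEP (5.8 microM final).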
Mito fusion yeast – blocks mitochondrial division or promotes mitochondrial fusion. S. cerevisiae fusion-defective mutant growth rescue, CellTiterGlo 48 h. Potency, µM (highest dose often 46.1 µM), for the others: top-dose growth rescue (activation), actives largely listed as activators. 320,000 compounds, 0.23% hits. AID 485298; further: potency means the concentration at half of the fitted maximal effect; % of control where 0% means no effect; nearly all actives have a fitted effect of over 45% in size
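Compounds are tested for their ability to restore growth of mitochondrial fusion-defective yeast strains at non-permissive 37C in YPEG medium over 48 hours. Viability is quantified by luciferase luminescence.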
ClpP validation – Bacillus subtilis ClpP inhibition, validated hit. shares compounds with ClpP mod. purified B. subtilis ClpP, FRET-FV substrate cleavage, 20 min. Potency, µM (series often up to 57.5 µM), for the others: at the top dose activity change, negative = inhibition, most hits filed as inhibitors. 470 compounds, 40% hits; further: potency means the concentration at half of the fitted maximal effect; on the % scale 0 is the no-effect control and ±100 the full control effect; nearly all actives have a fitted effect of over 70% in size
Starred values were filed as active, the others as inactive; ? = inconclusive; . = not tested or not shown; [ ] = remark or other dose. The sample as a whole holds a higher share of hits than the screen did. Unless noted, the call rests on the fitted dose curve; in most records, active means well fitted curve in the direction sought with a large enough effect; inconclusive means small, poorly fitted or top-dose-only effect, or another doubt; inactive means no such curve, though single readings can be large; an effect the other way counts as inactive or inconclusive.

SMILES	mIDH1 inhibitor	LDHA inh	S-ASM inh	RGS4 inhibitor	ClpP mod	Mito fusion yeast	ClpP validation
COc1ccc(Oc2nc(-c3ccccc3O)nc3ccccc23)cc1	.	5	.	.	.	.	.
CCC(=O)Nc1cc2nn(-c3ccc(OC)cc3)nc2cc1C	9%	-9	25%	-3%	2.8µM*	4%	19µM*
Nc1ccccc1Sc1ccccc1[N+](=O)[O-]	-1%	1	1%	-14%	1%	12%	.
C=CCOc1ccc(C(=O)NCC(F)(F)F)cc1	.	0	.	.	.	.	.
O=S1(=O)Cc2c(nc3ccccc3c2-c2ccccc2)-c2ccccc21	.	7	.	.	.	.	.
O=C(Cc1cccs1)N/N=C/c1c2ccccc2cc2ccccc12	.	19	.	.	.	.	.
Cc1ccccc1C(=O)Nc1cccc(NC(=O)c2ccc(-c3ccc(Br)cc3)o2)c1	2%	-10	-11%	-19%	139%	1%	?
COCc1cc(C)n(CC(=O)NCc2ccccc2)c(=O)c1C#N	8%	3	9%	-8%	4%	-6%	.
Cc1ccc(CSCC(=O)OCC(=O)c2ccc(-c3ccccc3)cc2)cc1	.	5	.	.	.	.	.
